Results taken from PubChem BioAssay AID504332 (National Center for Advancing Translational Sciences (NCATS), 2011).
Hit rate of the full screen: of about 350,000 compounds, about 31,000 (8.9%) were called active. Inconclusive results (about 15%) are left out. This excerpt belongs to a sample that is enriched for actives. Unmarked numbers belong to inactive results. The call rests on the fitted dose curve; in most records, active means well fitted inhibition curve with a large enough effect; inconclusive means small, poorly fitted or top-dose-only effect; inactive means no such curve, though single readings can be large or run the other way.

Biological target: Histone-lysine N-methyltransferase EHMT2 (Homo sapiens) (UniProt Q96KQ7)
Sequence (Q96KQ7 913-1193 limits assumed): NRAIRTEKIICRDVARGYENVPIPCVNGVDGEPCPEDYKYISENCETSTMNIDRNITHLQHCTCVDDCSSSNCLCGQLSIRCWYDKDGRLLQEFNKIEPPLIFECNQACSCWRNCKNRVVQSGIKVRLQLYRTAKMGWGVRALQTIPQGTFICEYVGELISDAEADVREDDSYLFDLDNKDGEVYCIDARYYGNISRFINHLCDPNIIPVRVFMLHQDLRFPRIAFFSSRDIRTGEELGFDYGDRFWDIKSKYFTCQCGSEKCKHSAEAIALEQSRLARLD
Assay: qHTS Assay for Inhibitors of Histone Lysine Methyltransferase G9a; further: nearly all actives have a fitted effect of over 75% in size
Details: G9a H3K9 monomethylation, AlphaScreen, 2 h; series mostly up to 59 µM; activity, negative = inhibition: at the top concentration
Method in brief: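 Chemiluminescent proximity detection of H3K9 monomethylation, read after 10 min bead incubation in the dark. Reaction: 20 nM G9a, 500 nM biotin-H3K9 peptide, 20 uM SAM cofactor, 2 h, room temperature, following 15 min enzyme-compound preincubation.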
On the % scale 0 is the no-effect control and ±100 the full control effect; potency means the concentration at half of the fitted maximal effect.

**Q.** Which “activity, negative = inhibition” value does the source give for O=C(COC(=O)Cc1ccc(Br)cc1)Nc1ccc(N2CCOCC2)cc1 here?
**A.** The value was 4.16%.

**Q.** Which “activity, negative = inhibition” value does the source give for O=C(CC1CCCCC1)NCc1ccccc1 here?
**A.** Its value is 20.6% [at 102 µM].

**Q.** With O=C1CN(C(=O)COC(=O)C2CC(=O)N(Cc3ccco3)C2)c2ccccc2N1 (configuration not stated) as the compound, how does the Potency read?
**A.** The Potency was 50.1 µM (active).

**Q.** For COc1cccc(NC(=O)C2C(c3ccccc3)C2(Cl)Cl)c1 (configuration not stated), which activity, negative = inhibition is on record?
**A.** The activity, negative = inhibition was 0.796% [at 0.501 µM].

**Q.** Which “activity, negative = inhibition” value does the source give for CCN(c1ccc(Cl)cc1)S(=O)(=O)c1nnc(NC(=O)c2ccco2)s1 here?
**A.** The value was -16.6%.

**Q.** How did the activity, negative = inhibition turn out when O=C(NCC(c1ccco1)N1CCc2ccccc2C1)c1ccccc1Cl (configuration not stated) was run?
**A.** Its activity, negative = inhibition is -29.7% [at 102 µM].

**Q.** With COc1ccccc1CNC(=O)c1ccc(-n2c(C)cc3c2CCCC3)cc1 as the compound, how does the “activity, negative = inhibition” value read?
**A.** The value was -4.16%.

**Q.** Cc1ccc2c(c1)C1CN(C)CCC1N2S(=O)(=O)c1ccc(Oc2ccc([N+](=O)[O-])cc2)cc1 (configuration not stated) was tested. Which Potency did it give?
**A.** Its Potency is 35.5 µM (active).

**Q.** How did the “activity, negative = inhibition” value turn out when S=C(NCc1ccc(Cl)cc1)NC1CCCCC1 was run?
**A.** Its value is 8.97%.

**Q.** Which “activity, negative = inhibition” value does the source give for COc1ccc(NC(=O)N2CCCC(C(=O)Nc3ccccc3OC)C2)cc1 (configuration not stated) here?
**A.** Its value is -0.0547% [at 102 µM].

**Q.** How did the Potency turn out when S=c1[nH]nc(-c2cccs2)n1/N=C/c1cccs1 was run?
**A.** The Potency was 1.26 µM (active).

**Q.** With Cc1nc2ccc(C(=O)O)cc2[nH]1 as the compound, how does the Potency read?
**A.** Its Potency is 70.8 µM (active).

**Q.** For COc1ccc(-c2sc3ccc(OC)cc3c2C#Cc2ccccn2)cc1, which “activity, negative = inhibition” value is on record?
**A.** Its value is -2.78% [at 0.501 µM].

**Q.** With Cc1cc(NC(=O)COC(=O)COc2ccc(Cl)cc2C)c([N+](=O)[O-])cc1C as the compound, how does the Potency read?
**A.** Its Potency is 8.91 µM (active).

**Q.** How did the “activity, negative = inhibition” value turn out when CCCNC(=O)CCc1c(C)nc2c(c(C)nn2-c2ccccc2)c1C was run?
**A.** Its value is 38.4% [at 102 µM].

**Q.** With Cc1ccccc1NC(=S)NNC(=O)c1cccc(Br)c1 as the compound, how does the “activity, negative = inhibition” value read?
**A.** Its value is -38% [at 102 µM].

**Q.** Cc1cc(Nc2cccc(C(F)(F)F)c2)nc2ccc(NC(=O)c3ccc(=O)[nH]c3)cc12 was tested. Which “activity, negative = inhibition” value did it give?
**A.** Its value is -0.704%.

**Q.** With O=C(NCc1ccccc1CN1CCCC1)C1CCN(S(=O)(=O)c2ccc(Cl)cc2)CC1 as the compound, how does the “activity, negative = inhibition” value read?
**A.** Its value is 16%.

**Q.** How did the activity, negative = inhibition turn out when O=C(Nc1cccc2ccccc12)N1CCN(Cc2ccc3c(c2)OCO3)CC1 was run?
**A.** Its activity, negative = inhibition is 2.38% [at 12.7 µM].

**Q.** CC(=O)NC12CC3CC(C1)CC(C(=O)N1CCN(S(=O)(=O)c4cccs4)CC1)(C3)C2 was tested. Which activity, negative = inhibition did it give?
**A.** Its activity, negative = inhibition is 5.2% [at 12.7 µM].

**Q.** How did the “activity, negative = inhibition” value turn out when O=c1[nH]c(SCc2ccccc2)nnc1-c1ccccc1 was run?
**A.** The value was 10%.

**Q.** For O=S(=O)(NCc1ccccc1Br)c1ccccc1Br, which “activity, negative = inhibition” value is on record?
**A.** The value was 7.86% [at 2.33 µM].

**Q.** Cc1ccc(NC(=O)CN2C(=O)CC(C)Sc3ccccc32)c(C)c1 (configuration not stated) was tested. Which “activity, negative = inhibition” value did it give?
**A.** Its value is -3.84%.

**Q.** Which “activity, negative = inhibition” value does the source give for CC(Sc1nnc(COc2ccccc2)n1-c1ccccc1)C(=O)O (configuration not stated) here?
**A.** Its value is 9.68% [at 0.501 µM].

**Q.** Which “activity, negative = inhibition” value does the source give for CCCCNc1ccc(-c2nc(-c3ccncc3)no2)cc1[N+](=O)[O-] here?
**A.** The value was -26.7%.

**Q.** COc1ccc2sc(-c3ccc(N(C)C)cc3)c(C#CCO)c2c1 was tested. Which “activity, negative = inhibition” value did it give?
**A.** Its value is 8.02% [at 0.501 µM].

**Q.** COCCNc1ccc(-c2n[nH]c(=O)c3ccccc23)cc1[N+](=O)[O-] was tested. Which “activity, negative = inhibition” value did it give?
**A.** Its value is -2.77% [at 102 µM].
